Assay outcomes: PubChem, National Center for Advancing Translational Sciences (NCATS)
NIH3T3 tox – cytotoxic compounds in NIH 3T3 cells | NIH 3T3 viability, CellTiter-Glo ATP luminescence, 48-72 h | Potency, µM (doses to about 96.7 µM), without a hit: at the highest dose activity change, negative = cytotoxicity, actives largely listed as inhibitors | 94,000 tested, 4.3% active; also: % is scaled to controls: 0 for no effect and ±100 for the full control effect; nearly all actives have a fitted effect of over 55% in size
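NIH 3T3 cells at 400 cells/well received 23 nL of compound by pintool and were incubated 48 or 72 h at 37 °C. Viability was read as ATP-coupled CellTiter-Glo luminescence.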
hNpr1 antagonist – human Npr1 receptor antagonism | P16066 | HEK293 hNpr1 GloSensor cGMP, ANP-stimulated luminescence | Potency, µM (doses to about 46.3 µM), for inactives: at the highest dose activity change, negative = inhibition, hits mostly inhibitors | 76,000 tested, 1.6% active; calls by dose curve; also: % is scaled to controls: 0 for no effect and ±100 for the full control effect; nearly all actives have a fitted effect of over 60% in size
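HEK293 cells stably expressing human Npr1 and cGMP GloSensor pGS-40F, loaded 2 h with 2% GloSensor reagent, given compound 30 min at room temperature. Luminescence read before and 20 min after 0.1 nM hNppA.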
GPT2 inhibitor – GPT2 alanine aminotransferase inhibition | Q8TD30 | Recombinant GPT2, coupled pyruvate oxidase/HRP Amplex Red fluorescence | Potency, µM (highest dose often 57.7 µM), for inactives: top-dose activity change, negative = inhibition, hits mostly inhibitors | 100,000 tested, 0.25% active | AID 1671188; also: % is scaled to controls: 0 for no effect and ±100 for the full control effect; nearly all actives have a fitted effect of over 60% in size
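Inhibition is scored from Amplex Red fluorescence generated when pyruvate oxidase and HRP act on pyruvate released by GPT2. Reactions contain 10ng/uL enzyme, 250uM a-KG and 2mM L-alanine and run 30 min at room temperature.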
FLuc inh-1 – Photinus pyralis luciferase inhibition. Potency, µM (highest dose often 115 µM), hits mostly inhibitors. AID 1347043. 76,000 tested, 2.5% active. purified P. pyralis luciferase, luminescence, biochemical. P08659; also: % is scaled to controls: 0 for no effect and ±100 for the full control effect; nearly all actives have a fitted effect of over 65% in size
Target sequence (P08659 whole entry, looked up): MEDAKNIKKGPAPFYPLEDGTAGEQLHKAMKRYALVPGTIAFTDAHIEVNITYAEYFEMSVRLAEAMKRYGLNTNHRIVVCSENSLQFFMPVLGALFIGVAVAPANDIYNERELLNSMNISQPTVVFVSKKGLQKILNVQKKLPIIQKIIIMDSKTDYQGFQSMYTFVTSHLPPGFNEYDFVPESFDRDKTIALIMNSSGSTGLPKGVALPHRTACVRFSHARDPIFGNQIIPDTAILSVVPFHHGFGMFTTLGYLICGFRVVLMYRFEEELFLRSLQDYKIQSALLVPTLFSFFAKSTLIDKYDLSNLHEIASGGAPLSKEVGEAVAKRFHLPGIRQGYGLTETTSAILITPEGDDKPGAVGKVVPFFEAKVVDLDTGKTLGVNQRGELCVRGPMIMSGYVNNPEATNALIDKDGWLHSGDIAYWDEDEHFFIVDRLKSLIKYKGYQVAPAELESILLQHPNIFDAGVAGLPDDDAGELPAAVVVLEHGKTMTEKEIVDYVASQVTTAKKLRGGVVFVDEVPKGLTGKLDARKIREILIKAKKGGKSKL
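Biochemical qHTS: compound (6-point titration) added to 10uM D-luciferin plus 10uM ATP in Tris acetate pH 7.5 buffer with Mg, Tween-20 and BSA, then purified enzyme at 10nM; light output imaged.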
HEK293 tox – cytotoxic compounds in HEK 293 cells. HEK 293 viability, ATP luminescence (CellTiter-Glo), 48-72 h. Potency, µM (series often up to 115 µM), for inactives: at the highest dose activity change, negative = cytotoxicity, hits mostly inhibitors. 94,000 tested, 6.6% active. AID 1345083; also: % is scaled to controls: 0 for no effect and ±100 for the full control effect; nearly all actives have a fitted effect of over 60% in size
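qHTS cytotoxicity; HEK 293, 250 cells/well; compound pinned; 48 or 72 hr, 37 degree Celsius, 5% CO2, 95% humidity; CellTiter-Glo, 10 min RT; luminescence (ATP).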
FLuc SDR -ATP – firefly luciferase binding stabilization, ATP absent | shares compounds with FLuc inh-1 | Purified FLuc-C-HiBiT, Nano-Glo HiBiT luminescence, no ATP | Potency, µM (top dose mostly 32.7 µM), without a hit: top-dose activation (signal gain), actives largely listed as activators | 1,300 tested, 7.8% active; also: nearly all actives have a fitted effect of over 55% in size
FLuc SDR ATP – binders stabilizing firefly luciferase, plus ATP; shares compounds with FLuc inh-1; purified FLuc-C-HiBiT + ATP, HiBiT complementation luminescence; Potency, µM (highest dose often 32.7 µM), without a hit: at the highest dose activation (gain of signal), most hits filed as activators; 1,300 tested, 8.7% active;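 also: signal reports ligand binding via conformational change of the enzyme rather than luciferase catalysis; % of control where 0% means no effect; nearly all actives have a fitted effect of over 55% in size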
FLuc inh-2 – blocks firefly luciferase enzymatic activity; shares compounds with FLuc inh-1; purified FLuc-C-HiBiT enzyme, luciferin luminescence; Potency, µM (highest dose often 32.7 µM), for inactives: at the highest dose activity change, negative = inhibition, hits mostly inhibitors; 1,300 tested, 42% active; AID 1963320; also: % is scaled to controls: 0 for no effect and ±100 for the full control effect; nearly all actives have a fitted effect of over 70% in size
* marks the source's active call; other numbers are inactive results; i = inactive; ? = inconclusive; · = not tested or not shown; [ ] = dose if it differs, or a comment. A selection: hits, their analogues and other compounds. The true share with any hit is near 10%. Unless noted, calls follow the shape of the dose curve; as a rule, active = well fitted curve in the direction sought with a large enough effect; inconclusive = small, poorly fitted or top-dose-only effect, or another doubt; inactive = no such curve, though single readings can be large; an effect the other way counts as inactive or inconclusive. Potency is read from the fitted curve at half-maximal effect.

SMILES	NIH3T3 tox	hNpr1 antagonist	GPT2 inhibitor	FLuc inh-1	HEK293 tox	FLuc SDR -ATP	FLuc SDR ATP	FLuc inh-2
Cc1ccc(NC(=O)CCc2c(C)nc3cc(-c4ccccc4)nn3c2C)cc1F	·	·	·	·	·	13%	?	?
COc1ccc(C(=O)NCCn2cccc2-c2nc(-c3ccccc3)no2)cc1	-3%	?	i	2.5µM*	-24%	?	?	2.8µM*
CCN1CCCC12Cc1ccccc1CN(C(=O)c1c(C)noc1C)C2 (centres undefined)	1%	·	4%	·	-19%	·	·	·
O=C(c1ccc(F)cc1)N1CCC2(CN[S+](=O)([O-])c3cccnc3O2)C1 (centres undefined)	2%	·	-5%	·	i	·	·	·
CCC(c1cccs1)N1C(=O)[C@H]2CN(S(=O)(=O)c3cc(F)cc(F)c3)C[C@H]2C1=O (some centres undefined)	-10%	-1%	i	i	?	·	·	·
COc1ccccc1-c1ccnc(N[C@H]2CO[C@H]3[C@@H]2OC[C@@H]3NS(=O)(=O)c2ccc(NC(C)=O)cc2)n1	?	?	-35%	i	?	·	·	·
CO[C@H]1CN(C2CCN(C(=O)Cn3nc(C(F)(F)F)cc3C)CC2)[C@H]1c1cccnc1	-19%	·	i	·	-1%	·	·	·
O=C(C1CCCN1C(=O)Cc1ccc(F)cc1)N1CCC(N2CCOCC2=O)CC1 (centres undefined)	-18%	·	i	·	-1%	·	·	·
CCCCNC(=O)C1CCN(C(=O)c2ncn3c2COC(c2ccc(OC)cc2)C3)CC1 (centres undefined)	i	-1%	-10%	i	-5%	·	·	·
CC(CNC(=O)C1CCN(C(=O)c2ncn3c2COC(c2ccccc2)C3)CC1)c1ccccc1 (centres undefined)	-21%	-14%	i	3.5µM*	-16%	11%	1.6µM*	2.5µM*
O=C(NCc1cccc(Cl)c1)c1ccc2nnc(-c3cc(C(F)(F)F)cc(C(F)(F)F)c3)n2c1	?	·	i	·	14µM*	·	·	·
CC(C)C[C@@H]1N[C@H](C(=O)O)Cc2cn(CC3CC3)c3cccc1c23	?	?	-34%[88.5 µM]	i	?	·	·	·
COc1cccc(Nc2cc3c(cn2)CN(C(C)=O)CCN3)c1	?	-30%[70.6 µM]	3%[88.5 µM]	1.8µM*	?	?	?	9µM*
CN1CCOc2nc(-c3cccc(OC(F)(F)F)c3)ncc2C1=O	?	?	-7%[88.5 µM]	3.2µM*	?	21%[49.3 µM]	?	?
O=C(Nc1cccc(-c2nnc3n2CCCC3)c1)c1ccccc1F	?	2%	2%	i	-19%	·	·	·
CCOC(=O)c1ccc(NC(=O)c2ccc3c(c2)N(CC)C2CCCN2C3=O)cc1 (centres undefined)	-40%	-4%	4%	i	?	·	·	·
CC(=O)N1CCCN(c2cc(Cl)nc3ccnn23)CC1	-19%[138 µM]	31%[70.6 µM]	?	i	-22%[172 µM]	·	·	·
O=C(c1cccc(F)c1)N1CCN(c2nnc3ccc(Cl)cn23)CC1	-18%	11%	i	i	-4%	·	·	·
Cc1ccc(C(=O)NCCn2cccc2-c2nc(-c3ccc4c(c3)OCO4)no2)cn1	?	-25%	i	13µM*	28µM*	26%	17%	?
CCOc1ccc(NC(=O)C2CCN(C(=O)c3ncn4c3COC(c3ccccc3)C4)CC2)cc1 (centres undefined)	i	-5%	5%	13µM*	16%	13%	?	7µM*
COc1ccc2cc(C3CN(C(=O)CCc4n[nH]c(C)n4)CCO3)ccc2c1 (centres undefined)	?	?	-3%	2.5µM*	-24%	?	?	9.9µM*
O=C(Nc1onc2c1CCCC2)c1ccccc1	·	·	·	·	·	18%	?	?
COc1ccccc1-n1c(=O)c(C(=O)NC(C)C)nc2cccnc21	-21%[138 µM]	·	-6%[88.5 µM]	·	-7%[172 µM]	·	·	·
Cc1cc(CNC(=O)C2(C(N)=O)CC2)c2[nH]c(-c3ccccc3)c(C)c2c1	?	?	-23%	13µM*	22µM*	26%	?	11µM*
COc1ccc(CNC(=O)C[C@@H]2C[C@@H](C(C)C)[C@H](CNC(=O)c3ccc(C#N)cc3)C=C2C)cc1	?	-10%	-1%	i	?	·	·	·
SMILES	NIH3T3 tox	hNpr1 antagonist	GPT2 inhibitor	FLuc inh-1	HEK293 tox	FLuc SDR -ATP	FLuc SDR ATP	FLuc inh-2
Cc1noc(-c2ccc(OC(F)(F)F)cc2)c1C(=O)NCCc1ccc(F)cc1	-26%	-3%	i	i	?	·	·	·
COc1ccc(-n2nc(C)c([C@@H]3C=C[C@@H](NC(=O)Nc4cccc(C#N)c4)C3)c2C)cc1	?	?	3%[88.5 µM]	7.9µM*	89µM*	13%[49.3 µM]	11%[49.3 µM]	?
NC1CCCCN(C(=O)CCc2n[nH]c3c2CCCC3)C1 (centres undefined)	2%	-2%	-7%[11.5 µM]	i	i	·	·	·
C[C@H](C(=O)N1CCOCC1)C1CC[C@@]2(C)Cc3sc(-c4ccccc4)nc3[C@@H](C)[C@@H]2[C@H]1O (some centres undefined)	?	-2%	3%	14µM*	?	6.2µM*	?	3.5µM*
CN1C[C@@H](NS(=O)(=O)c2ccc(C#N)cc2)C[C@H]1c1nc(-c2ccc(Cl)cc2)no1	?	?	i	10µM*	?	4%	4%	?
O=C(Nc1cccnc1)c1nc2c(o1)CCN(Cc1cccc(O)c1)CC2	-16%[138 µM]	?	2%[88.5 µM]	4µM*	?	21%[49.3 µM]	16%[49.3 µM]	?
Cc1csc(Nc2ccc3c(n2)CN(C)C(=O)CO3)n1	32µM*	1%[70.6 µM]	?	i	18µM*	·	·	·
Cc1cc(OCC(=O)O)c(C)c2c1CC[C@@H]([C@H](C)C(=O)NCc1ccccc1)C2	79µM*	3%[70.6 µM]	2%[88.5 µM]	i	i	·	·	·
CC1(c2ccccc2)N(Cc2ccccc2)C(=O)OC12CCN(C(=O)c1ccc(F)cc1)CC2 (centres undefined)	?	1%	-9%	i	?	·	·	·
Cc1c(Cl)cccc1-n1nnc(-c2nc(-c3ccc4c(c3)OCO4)no2)c1C	·	·	·	·	·	18%	16%	11µM*
O=C(c1ccc(F)cc1)N1CC(Oc2cccc(-c3nc(-c4ccccc4)no3)c2)C1	?	6%	-6%	?	?	·	·	·
CCN1CCN(c2ccc(-c3cccc(N)c3)nn2)CC1	?	?	i	14µM*	?	23%	?	9.9µM*
CCc1nc2c(c(-c3ccc(O)cc3)n1)CCN(Cc1ccccc1C(F)(F)F)CC2	40µM*	-2%	i	i	?	·	·	·
COc1ccccc1CN1CCN(C(=O)CC2CCOCC2)CC1	i	0%	3%	i	-19%	·	·	·
